Results filed as inconclusive are left out. Activity calls are given as the source filed them. How the source made its calls: active means hit-call score of the fitted dose curve at least 0.9, where 1 is the maximum; inconclusive means response in the unintended direction; inactive means score below 0.9.
Assay: Tanguay_ZF_120hpf_SWIM_legacy: (Legacy) Oregon State University Tanguay Lab 120 Hour Post-fertilization zebrafish Assay for Swim Bladder Malformation (AID 2283654);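 further: swim bladder malformation in each larva scored yes or no under brightfield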
Experimental: Tanguay_ZF_120hpf_legacy is a whole embryo, multiplexed endpoint assay using zebrafish larvae exposed for 120 hours post fertilization on a 96-well plate.Tanguay_ZF_120hpf_SWIM_legacy is one of one assay component(s) measured or calculated from the Tanguay_ZF_120hpf_legacy assay. It is designed to make measurements of zebrafish development as detected with brightfield microscopy of developing zebrafish embryos.Data from the assay component Tanguay_ZF_120hpf_SWIM_legacy was analyzed into 1 assay endpoints. This assay endpoint, Tanguay_ZF_120hpf_SWIM_legacy, was analyzed in the positive analysis fitting direction relative to DMSO as the negative control and baseline of activity. Using a type of morphology reporter, gain-of-signal activity can be used to understand changes in developmentals as they relate to the whole embryo. To generalize the intended target to other relatable targets, this assay endpoint is annotated to the zebrafish development intended target family, where the subfamily is swim bladder morphogenesis.
Zebrafish husbandry: Tropical 5D wild-type adult zebrafish were housed in at an approximate density of 1000 per 100 gallon tank at the Sinnhuber Aquatic Research Laboratory, Oregon State University, Corvallis, OR. Each tank was kept at standard laboratory conditions of 28C on a 14-h light/10-h dark photoperiod in fish water consisting of reverse osmosis water supplemented with a commercially available salt (Instant Ocean). Spawning funnels were placed into the tanks the night prior, and embryos were collected and staged. To increase bioavailability, the chorion was enzymatically removed using pronase (63.6mg/ml, >/= 3.5U/mg, Sigma-Aldrich: P5147) at 4 hours post fertilization (hpf) using a custom automated dechorionator.Chemical exposures: Six hpf dechorionated embryos were placed 1 embryo per well in a 96-well plate prefilled with 90 ul of EM using automated embryo placement systems (AEPS). Ten microliters of each row of dilution plate 2 was added to 2 exposure plates. The final DMSO concentration used was 0.64% (vol/vol). Thirty-two embryos were also exposed to 5uM trimethyltin chloride (positive control). Plates were sealed to prevent evaporation and foil covered to reduce light exposure and kept in a 28C incubator. Embryos were statically exposed until 120 hpf. At 24 hpf, embryos were assessed for photomotor response using a custom photomotor response analysis tool (PRAT) and for developmental toxicity endpoints (MO24: mortality at 24 hpf, DP: developmental progression, SM: spontaneous movement, and NC: notochord distortion). At 120 hpf, locomotor activity was measured using Viewpoint Zebralab and assessed for 18 endpoints. Zebrafish acquisition and analysis program (ZAAP), a custom program designed to inventory, acquire, and manage zebrafish data, was used to collect developmental endpoints as either present or absent (i.e., binary responses were recorded). If mortality occurred for an embryo (at either 24 or 120 hpf), the non-mortality endpoints were not measured.
With `N#Cc1c(Cl)cccc1Cl` the outcome was “inactive”. With `CC(C)N1C(=O)N(c2ccccc2)CSC1=NC(C)(C)C` the outcome was “inactive”. For `O=C1C2CC=CCC2C(=O)N1SC(Cl)(Cl)Cl` (stereo not given), the outcome was “inactive”. With `CS(=O)(=O)c1ccc(C(=O)C2C(=O)CCCC2=O)c([N+](=O)[O-])c1` the outcome was “inactive”. In the case of `CC(C)=CC1C(C(=O)OCc2coc(Cc3ccccc3)c2)C1(C)C` (stereo not given), the outcome is reported as “inactive”. With `Cc1cc(C)nc(Nc2ccccc2)n1` the outcome was “inactive”. In the case of `CC(C)N1C(=O)c2ccccc2NS1(=O)=O`, the outcome is reported as “inactive”. For `CC1(C)CON(Cc2ccccc2Cl)C1=O`, the outcome was “inactive”. For `COC(=O)NS(=O)(=O)c1ccc(N)cc1`, the outcome was “inactive”. For `Cc1nc(N(C)C)nc(OC(=O)N(C)C)c1C`, the outcome was “inactive”. In the case of `CSC(=O)c1c(C(F)F)nc(C(F)(F)F)c(C(=O)SC)c1CC(C)C`, the outcome is reported as “inactive”. With `Clc1cccc(C(Cl)(Cl)Cl)n1` the outcome was “inactive”. For `COc1cc(OC)nc(NC(=O)NS(=O)(=O)c2ncccc2OCC(F)(F)F)n1`, the outcome was “inactive”. In the case of `O=C(O)c1c(Cl)ccc2cc(Cl)cnc12`, the outcome is reported as “inactive”. In the case of `CCN(CC)C(=O)C(C)Oc1cccc2ccccc12` (stereo not given), the outcome is reported as “inactive”. For `Cn1c(-c2ccccc2)cc(-c2ccccc2)[n+]1C`, the outcome was “inactive”. With `COc1ccc(-c2ccccc2)cc1NNC(=O)OC(C)C` the outcome was “inactive”. In the case of `CC1(C)C(C=C(Cl)Cl)C1C(=O)OC(C#N)c1cccc(Oc2ccccc2)c1` (stereo not given), the outcome is reported as “inactive”. For `CCOP(=S)(OCC)Oc1nc(Cl)n(C(C)C)n1`, the outcome was “inactive”. In the case of `COC(=O)c1c(C(F)F)nc(C(F)(F)F)c(C2=NCCS2)c1CC(C)C`, the outcome is reported as “inactive”. In the case of `CCNP(=S)(OC)O/C(C)=C/C(=O)OC(C)C` (stereo not given), the outcome is reported as “inactive”. For `CCCC(=NOCC)C1=C(O)CC(CC(C)SCC)CC1=O` (stereo not given), the outcome was “inactive”. For `CNC(=O)Oc1cccc2ccccc12`, the outcome was “inactive”. In the case of `CCOC(=O)C(C)OC(=O)c1cc(Oc2ccc(C(F)(F)F)cc2Cl)ccc1[N+](=O)[O-]` (stereo not given), the outcome is reported as “inactive”. For `CCC(C)n1c(=O)[nH]c(C)c(Br)c1=O` (stereo not given), the outcome was “inactive”. For `COP(=O)(OC)O/C(C)=C/C(=O)N(C)C`, the outcome was “inactive”. In the case of `COC(=O)N(C(=O)N1CO[C@@]2(C(=O)OC)Cc3cc(Cl)ccc3C2=N1)c1ccc(OC(F)(F)F)cc1`, the outcome is reported as “inactive”. For `Cc1cnc(C2=NC(C)(C(C)C)C(=O)N2)c(C(=O)O)c1` (stereo not given), the outcome was “inactive”. In the case of `CC(C)(C)C(=O)C(Oc1ccc(Cl)cc1)n1cncn1` (stereo not given), the outcome is reported as “inactive”. For `CC(C)Oc1cccc(NC(=O)c2ccccc2C(F)(F)F)c1`, the outcome was “inactive”. With `CC(C)Nc1nc(Cl)nc(NC(C)C)n1` the outcome was “inactive”. In the case of `CCOc1nc(C(Cl)(Cl)Cl)ns1`, the outcome is reported as “inactive”. With `CCCCC(C#N)(Cn1cncn1)c1ccc(Cl)cc1` (stereo not given) the outcome was “inactive”. For `CC1(C)C(C(=O)OC(C#N)c2cccc(Oc3ccccc3)c2)C1(C)C` (stereo not given), the outcome was “inactive”. In the case of `O=c1n(Cl)c(=O)n(Cl)c(=O)n1Cl`, the outcome is reported as “inactive”. For `CCCCC(O)(Cn1cncn1)c1ccc(Cl)cc1Cl` (stereo not given), the outcome was “inactive”. In the case of `COP(=S)(OC)Oc1ccc([N+](=O)[O-])c(C)c1`, the outcome is reported as “inactive”. For `CN/C(=N\[N+](=O)[O-])NCc1cnc(Cl)s1`, the outcome was “inactive”. In the case of `CCSC(=O)N1CCCCCC1`, the outcome is reported as “inactive”. For `COc1cc(Cl)c(OC)cc1Cl`, the outcome was “inactive”.

Reference: PubChem BioAssay (EPA / NIEHS)
